D2 ag-1 = D2 dopamine receptor (human) agonism; activation, % at 2 µM; 340,000 compounds, 0.53% hits; P14416; HEK293 T-REx D2 cells, calcium flux agonist mode;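 active means activation over 3 SD above normal in the single-dose calcium agonist read, cut at about 30% in these data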
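Agonism scored from kinetic calcium signal (1 read/sec, 180 s) following compound pin transfer, after a 10 s baseline. Cells: HEK293 Trex line expressing inducible D2 receptor coupled to calcium, dye-loaded after overnight culture at 30 C.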
D2 PAM-1 = positive allosteric modulators of human D2 dopamine receptor | AID 624464 | potentiation, % (concentration not given with the values) | DiscoveRx D2 beta-arrestin cells, luminescence, 90 min; 100% = 57 uM dopamine signal | 360,000 compounds, 0.23% hits; in the data active means potentiation above about 50%; inconclusive means mostly about 30% to 49%
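PathHunter beta-arrestin assay in DiscoveRx D2 cells. Compounds were added with an EC20 of dopamine (50 nM final) for 90 min at 37 deg C. Luminescence was read 1 h after detection reagent, with 57 uM dopamine as the EC100 control.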
D2 PAM-2 = positive allosteric modulators of human D2 dopamine receptor. AID 485347. HEK293 T-REx D2, calcium flux, EC20 dopamine potentiation. 340,000 compounds, 0.34% hits. P14416. potentiation, % at 10 µM;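 active means potentiation over 3 SD above the plate norm, cut at about 30% in these data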
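Using a no-wash calcium dye in inducible, force-coupled HEK293 Trex cells expressing D2, we tracked fluorescence each second for 180 s after compound, then for 180 s after EC20 dopamine to detect augmented signalling.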
D2 ag-2 = human D2 receptor agonism in beta-arrestin assay; P14416; DiscoveRx PathHunter D2 beta-arrestin, luminescence, 90 min; 100% = 57 uM dopamine signal; activation, % (no concentration beside the values); 360,000 compounds, 0.084% hits; AID 624465; in the data active means activation above about 40%; inconclusive means between about 15% and that limit
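DiscoveRx PathHunter D2 beta-arrestin cells (2,100/well) attached overnight, then compound-stimulated 90 min at 37 C in HBSS/10 mM HEPES/0.1% Tween-20 buffer; beta-galactosidase complementation read by luminescence after 1 h at ambient temperature. Dopamine 57 uM final (EC100) as control.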
D2 antagonist = antagonizes the human D2 dopamine receptor; P14416; HEK293 TREx D2 cells, calcium flux, dopamine EC80; inhibition, % at 10 µM; 340,000 compounds, 2% hits; AID 485344; in the data active means inhibition above about 30%; inactive means below that, where a call was filed
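Calcium flux kinetic readout in an inducible HEK293 TREx D2 line plated overnight at 30 C. After 180 s compound exposure, an EC80 dopamine challenge follows with another 180 s kinetic read to detect antagonism.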
D3 arrestin ag = activates human D3 dopamine receptor beta-arrestin recruitment. shares compounds with D2 ag-1. DiscoveRx D3 beta-arrestin cells, luminescence, 90 min. Potency, µM (top dose mostly 76.9 µM), actives largely listed as activators. 2,300 compounds, 4% hits; further: nearly all actives have a fitted effect of over 70% in size
Target sequence (P35462 whole entry, looked up): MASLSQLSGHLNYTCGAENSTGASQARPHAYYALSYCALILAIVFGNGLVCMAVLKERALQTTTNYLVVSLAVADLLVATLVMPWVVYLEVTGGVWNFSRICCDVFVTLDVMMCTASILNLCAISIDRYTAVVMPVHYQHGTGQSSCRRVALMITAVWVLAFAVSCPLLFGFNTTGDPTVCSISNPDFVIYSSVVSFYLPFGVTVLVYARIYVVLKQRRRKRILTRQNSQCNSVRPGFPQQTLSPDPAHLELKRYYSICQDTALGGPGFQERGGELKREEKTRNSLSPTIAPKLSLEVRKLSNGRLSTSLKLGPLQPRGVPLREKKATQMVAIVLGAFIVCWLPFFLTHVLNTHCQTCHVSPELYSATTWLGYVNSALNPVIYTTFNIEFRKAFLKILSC
D2 ag-3 = counter-screen for D3 agonists: human D2 dopamine receptor agonism; Potency, µM (top dose mostly 76.9 µM), hits mostly activators; shares compounds with D2 ag-1; DiscoveRx PathHunter D2 beta-arrestin, luminescence, 90 min; response scale: percent relative to full dopamine signal; 2,300 compounds, 5.9% hits; further: nearly all actives have a fitted effect of over 70% in size
Numbers stand for hits; n = inactive; u = inconclusive; x = no result given. Rows were chosen to be rich in hits. Some 2.4% of all compounds tested hit in one or more screens of this group. Unless noted, the call rests on the fitted dose curve; in most records, active means well fitted activation curve with a large enough effect; inconclusive means small, poorly fitted or top-dose-only effect; inactive means flat fitted curve, though single readings scatter.

SMILES	D2 ag-1	D2 PAM-1	D2 PAM-2	D2 ag-2	D2 antagonist	D3 arrestin ag	D2 ag-3
CC(C)(C)OC(=O)N1CCC(NC(=O)c2nc[nH]c2C(=O)N2CCc3ccccc3C2)CC1	x	n	x	n	x	n	n
CCOC(=O)c1ccc(NC(=O)C2(S(=O)(=O)c3ccc(Cl)cc3)CC2)cc1	n	x	n	x	x	x	x
O=C(c1ccc(F)c(S(=O)(=O)N2CCOCC2)c1)N(c1ccccc1)c1ccccn1	x	n	x	n	x	n	u
Cc1ccc(C)c(CN2CCN(c3ncccn3)CC2)c1	75.4	n	n	53.2	59.8	n	u
COc1ccc(CCNC(=O)CNCC(c2ccccc2)N(C)C)cc1OC (stereo not given)	33	n	n	n	n	n	n
CCOc1ccc(CNC(=O)c2ccc(NC(=O)N3CCSc4ncccc43)cc2)cc1OC	n	x	n	x	x	x	x
Cc1cc(C)n2nc(-c3ccc(F)cc3)nc2n1	x	n	x	n	x	n	n
Oc1c(C(c2ccccc2)N2CCN(c3cccc(Cl)c3)CC2)sc2nc(-c3ccco3)nn12 (stereo not given)	n	x	n	x	x	x	x
COc1ccccc1/C=C/CN1CCN(Cc2ccc(F)cc2)C(CCO)C1 (stereo not given)	x	n	x	n	x	x	x
S=C(Nc1ccccc1Cl)N1CCC(c2ccccc2)C1 (stereo not given)	n	n	n	n	n	x	x
CC(C)CC(=O)Nc1ccc(S(=O)(=O)N2CCCC2)cc1	n	n	n	n	n	x	x
CCOC(=O)C1CCN(Cc2ccc(N(C)C)cc2)CC1	42	n	n	n	n	n	n
O=C(CCN1CCN(c2ccccc2)CC1)NNC(=S)Nc1ccccc1Cl	53.7	n	n	n	66.3	n	n
CCCNC(=O)C(Cc1cccc(C#N)c1)NC(=O)c1ccc(C#N)cc1 (stereo not given)	n	n	n	n	n	n	n
COc1cccc(CN2CCC(C(=O)N3CCN(c4ccccc4F)CC3)CC2)c1	n	n	n	n	n	n	n
CCCCNC(=O)c1ccc2c(c1)S(=O)(=O)c1ccccc1C2=O	n	n	n	n	n	x	x
CC(C)CCn1c(=O)c2sccc2n2c(CCCC(=O)NCCc3ccccc3)nnc12	n	x	n	x	x	x	x
N#Cc1ccc(CSc2nnc(NC(=O)C3CC(=O)N(c4ccc5c(c4)OCCO5)C3)s2)cc1 (stereo not given)	n	n	n	n	n	x	x
Cc1ccc(S(=O)(=O)N2CCN(C(=O)COC(=O)c3ccc([N+](=O)[O-])o3)CC2)c(C)c1	n	n	n	n	n	n	n
O=C(c1ccccc1)[C@@H]1[C@@H](C(=O)c2ccc(F)cc2)[C@@]2(C(=O)Nc3ccccc32)[C@H]2c3ccccc3C=CN12	57	n	n	n	n	n	n
CCN(CC)C(=O)c1sc2c(c1C)c(=O)n(CCc1ccccc1)c(=O)n2Cc1ccc(C)cc1	n	x	n	x	x	x	x
COc1ccc(CN2CCN(c3ncccn3)CC2)c(C)c1C	87.6	n	n	47.1	93.4	u	2.24µM
FC(F)(F)c1ccccc1NC(=S)N1CCN(c2ccccn2)CC1	41	n	n	n	n	n	n
COc1ccc(NC(=O)Cn2c(=O)n(CCc3ccccc3)c(=O)c3c4c(sc32)CCCC4)cc1	n	x	n	x	x	x	x
O=C(Cn1cc2c(n1)CCCC2)NCCCN1CCN(c2ccccc2F)CC1	n	n	n	n	76.2	n	n
SMILES	D2 ag-1	D2 PAM-1	D2 PAM-2	D2 ag-2	D2 antagonist	D3 arrestin ag	D2 ag-3
CC[n+]1c(-c2ccc(C)cc2)csc1Nc1c(C)n(C)n(-c2ccccc2)c1=O	66	n	n	n	52	n	n
Cc1ccc(-n2ncc3c(Nc4cccc(C(F)(F)F)c4)ncnc32)cc1C	n	x	n	x	x	x	x
Cc1cc(OCc2cc(C(=O)NC3CCC3)no2)cc(C)c1Cl	n	n	n	n	43	n	n
COc1cc(NC(=O)COC(=O)CCc2cc(OC)c(OC)c(OC)c2)cc(OC)c1	n	n	n	n	n	x	x
Cc1nnc(N2C(=O)C(O)=C(C(=O)c3ccco3)C2c2ccc(F)cc2)s1 (stereo not given)	n	n	n	n	n	n	n
CC(C)(C)C1CCC(N2CCN(c3ccccc3)CC2)CC1 (stereo not given)	73	n	n	n	86	n	u
COC(=O)c1ccc(C(=O)N2CCCC(N3CCN(c4ccccc4)CC3)C2)nc1 (stereo not given)	43	n	n	n	n	n	n
COc1cc2c(C#CCCO)c(-c3ccc(C#N)cc3)oc(=O)c2cc1OC	n	n	n	n	n	n	n
Cc1cccc(OCCOCCSc2ncccn2)c1	n	n	n	n	n	x	x
CCOc1ccccc1NC(=O)c1cc2c(=O)[nH]c3ccccc3c2s1	n	x	n	x	x	x	x
Nc1nc(CN2CCN(c3ccccn3)CC2)nc(Nc2ccc(Cl)cc2)n1	90.4	55.7	n	41.2	73.8	n	17.8µM
CCOC(=O)N1CCC(NCCNC(=O)c2ccco2)CC1	76	n	n	n	38	n	n
C/C(=N\O)c1cc(Cl)cc(Cl)c1O	n	n	n	n	n	x	x
CCS(=O)(=O)N1CCc2cc(C(=O)NCc3ccc(Cl)cc3)ccc21	n	x	n	x	x	x	x
O=C(N/N=C/c1ccc(N2CCOCC2)s1)c1ccccc1Cl	n	n	n	n	n	x	x
COc1ccc(-c2cc(C#N)nc(Cl)n2)cc1	n	n	n	n	n	n	n
CC(=O)CC(C)(C)Nc1nc2ccc([N+](=O)[O-])cc2o1	n	n	n	n	39	n	n
Cc1cccc(-c2nc(CN3CCCC(C(=O)N4CCN(c5cc(Cl)ccc5C)CC4)C3)c(C)o2)c1 (stereo not given)	x	x	n	x	x	x	x
O=C(c1ccco1)N1CCN=C1SCc1c(F)cccc1Cl	37	n	n	n	n	n	n
Cc1c(C(=O)N2CCN(c3ccccc3)CC2)oc2c(Cl)cccc12	n	n	n	n	n	n	n
COC(=O)c1c(NC(=O)CS(=O)(=O)c2ccc(C)cc2)sc2c1CCCCC2	x	x	n	x	x	x	x
Cc1cc(C(=O)NNC(=O)CCN2CCN(c3ccccc3)CC2)c2ccccc2n1	71.8	n	n	n	66.9	n	u
Oc1ccccc1C=NCC(O)c1ccccc1 (stereo not given)	n	n	n	n	n	n	n
Cc1nnc(NCc2ccc(F)cc2)c2c1nnn2Cc1ccccc1Cl	n	x	n	x	x	x	x
COc1cc(/C=N/NC(=O)c2ccncc2)cc(OC)c1OC	n	n	n	n	n	x	x
CCOC(=O)C1CCN(Cc2ccc(OCc3ccccc3)cc2)CC1	68	n	n	n	59	n	u

From PubChem
